In PubChem BioAssay (NCI) one finds growth data, which are given here for 11 compounds.

Some test systems named below: SR leukemia; RPMI-8226 leukemia; OVCAR-8 ovarian; OVCAR-5 ovarian; OVCAR-4 ovarian; SK-OV-3 ovarian; IGROV1 ovarian; OVCAR-3 ovarian; HS 578T breast; NCI/ADR-RES ovarian; T-47D breast; BT-549 breast; MDA-MB-435 melanoma; SW-620 colon; MCF7 breast; HCT-116 colon; HCC-2998 colon; KM12 colon.
Common to all, as to assay: NCI-60 one-dose screen, 48 h (100 = growth as untreated, 0 = no growth, -100 = all killed)
Common to all, as to conditions: 10 µM unless noted

Each structure is given as a SMILES string. The panel holds about 83,000 compounds, 20% with a hit somewhere; the sample as a whole holds those more often.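 Activity criterion: percent growth below 10, measured after cells in 96-well plates were exposed to a single compound concentration for 48 hours.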 Values without a mark were called inactive. The source made the active and inactive calls.

With `CCOP(=O)(OCC)OC[C@]12CCC(C)(C)C=C1[C@H]1CC[C@@H]3[C@@]4(C)CC[C@H](OP(=O)(OCC)OCC)C(C)(C)[C@@H]4CC[C@@]3(C)[C@]1(C)CC2`, the growth in the assay with SR leukemia is -27.4% (active); with RPMI-8226 leukemia, -43% (active); in the assay with OVCAR-8 ovarian it was -27.3% (active); in the assay on OVCAR-5 ovarian, -26.8% (active); with OVCAR-4 ovarian, -1.21% (active); in the assay with SK-OV-3 ovarian it was -2.62% (active). The growth with IGROV1 ovarian is -20% (active); in the assay with OVCAR-3 ovarian, -85.5% (active); with HS 578T breast, -13.5% (active); in the assay with NCI/ADR-RES ovarian it was 0.702% (active); in the assay on T-47D breast it was 13.5%; in the assay on BT-549 breast, -20.2% (active). The growth was -38.4% (active) in the assay on MDA-MB-435 melanoma; -48.4% (active) in the assay on SW-620 colon; -47.5% (active) with MCF7 breast; -59.8% (active) with HCT-116 colon; -50.9% (active) in the assay on HCC-2998 colon; 3.6% (active) in the assay on KM12 colon.

Consider `O=C(NCCN1CCCC1)c1ccc(-c2nc3ccc4[nH]ncc4c3c3c2CCCC3)cc1`, for which the growth with SR leukemia is -24.4% (active); in the assay on RPMI-8226 leukemia, -15% (active); in the assay on OVCAR-8 ovarian it was 10.9%; in the assay on OVCAR-5 ovarian it was 23.5%; in the assay on OVCAR-4 ovarian, 16%; with SK-OV-3 ovarian, 0.026% (active). Besides, the growth with IGROV1 ovarian was 1.22% (active); with OVCAR-3 ovarian, 1.47% (active); in the assay with HS 578T breast, -1.99% (active); in the assay with NCI/ADR-RES ovarian, 93.2%; in the assay with T-47D breast it was 23%; with BT-549 breast, -33.4% (active). The growth was 12.3% with MDA-MB-435 melanoma; 1.5% (active) with SW-620 colon; -9.45% (active) in the assay on MCF7 breast; 1.82% (active) in the assay on HCT-116 colon; -1.05% (active) in the assay with HCC-2998 colon; 1.12% (active) in the assay with KM12 colon.

For `COc1cc(/C=C2\C(=O)Nc3ccccc32)ccc1OCc1ccc(Cl)cc1`, the growth in the assay with SR leukemia was 93.8%; in the assay with RPMI-8226 leukemia, 97.5%; with OVCAR-8 ovarian, 102%; in the assay on OVCAR-5 ovarian, 101%; in the assay on OVCAR-4 ovarian it was 99.1%; in the assay with SK-OV-3 ovarian, 111%. The growth in the assay on IGROV1 ovarian was 102%; in the assay with OVCAR-3 ovarian, 106%; in the assay with HS 578T breast, 105%; in the assay on NCI/ADR-RES ovarian, 100%; with T-47D breast, 107%; in the assay on BT-549 breast it was 109%. The growth with MDA-MB-435 melanoma was 106%; in the assay with SW-620 colon, 96.6%; in the assay with MCF7 breast, 69.5%; in the assay on HCT-116 colon it was 86.9%; in the assay with HCC-2998 colon, 123%; in the assay with KM12 colon, 99.6%.

Turning to `CC(=O)c1cc(C(=O)c2ccc(Br)cc2)n2cc(C)cc(C)c12`, the growth in the assay on SR leukemia is 77.1%; in the assay with RPMI-8226 leukemia, 62.9%; in the assay on OVCAR-8 ovarian, 98.9%; in the assay with OVCAR-5 ovarian it was 89.8%; with OVCAR-4 ovarian, 93.4%; in the assay on SK-OV-3 ovarian, 94.9%. Further, the growth was 85.6% with IGROV1 ovarian; 112% in the assay on OVCAR-3 ovarian; 95.9% in the assay with HS 578T breast; 86.3% with NCI/ADR-RES ovarian; 78.8% in the assay on T-47D breast; 79% in the assay on BT-549 breast. Moreover, the growth was 97.7% in the assay on MDA-MB-435 melanoma; 103% in the assay on SW-620 colon; 85.3% with MCF7 breast; 85.7% with HCT-116 colon; 82.6% with HCC-2998 colon; 97.5% in the assay on KM12 colon.

Take `C=CCn1c(SCC(=O)Nc2ccc(C(=O)/C=C/c3ccc(Cl)cc3)cc2)nnc1-c1c[nH]c2ccccc12`: the growth in the assay with SR leukemia was 71.1%; with RPMI-8226 leukemia, 2.66% (active); with OVCAR-8 ovarian, 76.1%; with OVCAR-5 ovarian it was 97.3%; with OVCAR-4 ovarian, 66.9%; in the assay on SK-OV-3 ovarian, 86.7%. Further, the growth was 58.1% in the assay with IGROV1 ovarian; 84% with OVCAR-3 ovarian; 91.5% with HS 578T breast; 97.7% in the assay with NCI/ADR-RES ovarian; 60.5% in the assay with T-47D breast; 111% with BT-549 breast. The growth is 83.5% with MDA-MB-435 melanoma; 88.3% with SW-620 colon; 9.26% (active) with MCF7 breast; -46% (active) with HCT-116 colon; 97.1% in the assay with HCC-2998 colon; 80.4% in the assay on KM12 colon.

For the compound `NC(N)=Nc1ccc(Oc2cccc(NC(N)=Nc3ccc(Cl)c(C(F)(F)F)c3)c2)cc1`, the growth was 7.43% (active) with SR leukemia; 41.4% in the assay on RPMI-8226 leukemia; 66.8% in the assay with OVCAR-8 ovarian; 48.1% with OVCAR-5 ovarian; 62.4% in the assay with OVCAR-4 ovarian; 54.9% with SK-OV-3 ovarian. Moreover, the growth is -10.5% (active) in the assay with IGROV1 ovarian; 30.8% in the assay with OVCAR-3 ovarian; 35.8% with HS 578T breast; 95.4% in the assay on NCI/ADR-RES ovarian; 57.9% with T-47D breast; 43.8% in the assay on BT-549 breast. The growth was 62.9% in the assay on MDA-MB-435 melanoma; 57% in the assay on SW-620 colon; 42% in the assay on MCF7 breast; 44.9% in the assay on HCT-116 colon; 66.2% in the assay with HCC-2998 colon; 26.2% in the assay with KM12 colon.

Turning to `O=C(NNc1nc2cc(F)c(F)cc2n2c(CN3CC4CNCC4C3)ccc12)c1cnccn1` (stereo not drawn), the growth is 12% with SR leukemia; 20.4% in the assay with RPMI-8226 leukemia; 13.8% with OVCAR-8 ovarian; 42.7% with OVCAR-5 ovarian; 22.8% in the assay with OVCAR-4 ovarian; 13.3% in the assay with SK-OV-3 ovarian. Further, the growth with IGROV1 ovarian is 14.5%; in the assay with OVCAR-3 ovarian, 35.9%; in the assay with HS 578T breast, 72.7%; with NCI/ADR-RES ovarian, 56.7%; in the assay with T-47D breast, 20.8%; in the assay on BT-549 breast it was 28.7%. Besides, the growth with MDA-MB-435 melanoma is 25.3%; in the assay with SW-620 colon, 23.7%; with MCF7 breast it was 10.9%; with HCT-116 colon, 14.8%; in the assay with HCC-2998 colon it was 31.7%; in the assay on KM12 colon, 15.4%.

Regarding `O=C(NNc1nc2cc(F)ccc2n2c(CN3CC4CNCC4C3)ccc12)c1cnccn1` (stereo not drawn), the growth is 12.9% in the assay on SR leukemia; 46.7% in the assay on RPMI-8226 leukemia; 14.3% in the assay with OVCAR-8 ovarian; 43.1% in the assay with OVCAR-5 ovarian; 23.8% in the assay on OVCAR-4 ovarian; 23.4% in the assay on SK-OV-3 ovarian. Moreover, the growth was 24.2% in the assay on IGROV1 ovarian; 36.9% in the assay on OVCAR-3 ovarian; 72.5% with HS 578T breast; 84.8% in the assay with NCI/ADR-RES ovarian; 37.8% with T-47D breast; 35.3% with BT-549 breast. The growth was 26.1% with MDA-MB-435 melanoma; 23% in the assay on SW-620 colon; 12.2% in the assay with MCF7 breast; 16.4% in the assay with HCT-116 colon; 32.1% in the assay with HCC-2998 colon; 16.8% with KM12 colon.

On to `C#Cc1nc(/C=C/C(=O)c2nccn2C)cs1`, for which the growth in the assay with SR leukemia is -40.8% (active); in the assay on RPMI-8226 leukemia, -39.9% (active); in the assay on OVCAR-8 ovarian it was 27.1%; in the assay with OVCAR-5 ovarian it was -87.4% (active); in the assay with OVCAR-4 ovarian, 33.7%; in the assay with SK-OV-3 ovarian it was -59.7% (active). In addition, the growth in the assay on IGROV1 ovarian was -59.1% (active); in the assay on OVCAR-3 ovarian it was -64.4% (active); in the assay on HS 578T breast it was -6.46% (active); in the assay on NCI/ADR-RES ovarian, -26.1% (active); in the assay on T-47D breast, -23.4% (active); in the assay on BT-549 breast, -59.1% (active). The growth was 1.27% (active) in the assay with MDA-MB-435 melanoma; -24.9% (active) in the assay with SW-620 colon; -30% (active) in the assay on MCF7 breast; -48.8% (active) with HCT-116 colon; -83.1% (active) in the assay with HCC-2998 colon; -43.5% (active) with KM12 colon.

`C=C1CC[C@@H]2[C@]3(C)COC(c4ccccc4)O[C@@H]3CC[C@@]2(C)[C@@H]1C/C=C1/C(=O)OC[C@H]1O` (stereo partly drawn): the growth with SR leukemia is 36.9%; in the assay with RPMI-8226 leukemia it was 28.2%; in the assay with OVCAR-8 ovarian it was 56.6%; with OVCAR-5 ovarian it was 105%; in the assay on OVCAR-4 ovarian it was 83.4%; in the assay with SK-OV-3 ovarian, 119%. Further, the growth in the assay with IGROV1 ovarian is 89.3%; in the assay with OVCAR-3 ovarian, 63.8%; in the assay on HS 578T breast, 101%; with NCI/ADR-RES ovarian, 57%; in the assay with T-47D breast, 70.6%; with BT-549 breast it was 63.8%. Further, the growth in the assay on MDA-MB-435 melanoma was 81.4%; in the assay on SW-620 colon, 49.7%; in the assay on MCF7 breast it was 46.1%; with HCT-116 colon it was 38.4%; with HCC-2998 colon, 108%; in the assay on KM12 colon, 86.1%.

Consider `CCc1cccc2c3c(sc12)C(c1ccc(Cl)cc1)C(C#N)=C(/N=C/c1ccc(Cl)cc1)O3` (stereo not drawn), for which the growth with SR leukemia was 13.9%; in the assay on RPMI-8226 leukemia, 8.79% (active); in the assay on OVCAR-8 ovarian it was 28.1%; in the assay on OVCAR-5 ovarian it was 32.9%; in the assay on OVCAR-4 ovarian, 79.1%; with SK-OV-3 ovarian, 55.4%. Also, the growth is 28.1% in the assay on IGROV1 ovarian; -14.2% (active) in the assay with OVCAR-3 ovarian; 8.08% (active) in the assay with HS 578T breast; 5.33% (active) in the assay with NCI/ADR-RES ovarian; 25.7% with T-47D breast; 51.7% with BT-549 breast. Moreover, the growth with MDA-MB-435 melanoma is -58.4% (active); in the assay with SW-620 colon, 29.3%; in the assay with MCF7 breast, 15.8%; in the assay on HCT-116 colon it was 22.2%; in the assay on HCC-2998 colon, 7.72% (active); in the assay with KM12 colon, 13.2%.
